Data from PubChem BioAssay (NCATS).
Results filed as inconclusive are left out. Activity calls are given as the source filed them. Calls come from the whole dose curve; as a rule, active = well fitted inhibition curve with a large enough effect; inconclusive = small, poorly fitted or top-dose-only effect; inactive = flat fitted curve, though single readings scatter.

Columns and labels:
Assay in all cases: qHTS profiling for inhibitors of Plasmodium falciparum proliferation (AID 504749); note: nearly all actives have a fitted effect of over 60% in size
Conditions in all cases: P. falciparum in erythrocytes, SYBR Green DNA, 72 h; series mostly up to 28.7 µM
AA1029 = system: AA1029
Summary of the method: (§1)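 P. falciparum-infected erythrocytes (0.3% parasitemia, 2.5% hematocrit final) were exposed to compounds for 72 h at 37 C in 5% CO2, then lysed with SYBR Green buffer overnight at room temperature; parasite DNA fluorescence was normalized to artemisinin and DMSO controls.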

AS120 = system: AS120
Summary of the method: as §1

ATS189 = system: ATS189
Summary of the method: as §1

ATS95 = system: ATS95
Summary of the method: as §1

C2A = system: C2A
Summary of the method: as §1

CP185 = system: CP185
Summary of the method: as §1

CP191 = system: CP191
Summary of the method: as §1

CP192 = system: CP192
Summary of the method: as §1

CP194 = system: CP194
Summary of the method: as §1

CP201 = system: CP201
Summary of the method: as §1

CP203 = system: CP203
Summary of the method: as §1

CP215 = system: CP215
Summary of the method: as §1

CP217 = system: CP217
Summary of the method: as §1

CP237 = system: CP237
Summary of the method: as §1

CP238 = system: CP238
Summary of the method: as §1

CP247 = system: CP247
Summary of the method: as §1

CP250 = system: CP250
Summary of the method: as §1

CP252 = system: CP252
Summary of the method: as §1

CP256 = system: CP256
Summary of the method: as §1

CP211 = system: CP211
Summary of the method: as §1

Measured: Potency

Cc1cc(C(=O)NCCc2ccc(S(=O)(=O)NC(=O)NN3CCCCCC3)cc2)no1
inactive: AA1029 | AS120 | ATS189 | ATS95 | C2A | CP185 | CP191 | CP192 | CP194 | CP201 | CP203 | CP215 | CP217 | CP237 | CP238 | CP247 | CP250 | CP252 | CP256

Oc1cc(O)cc(O)c1
inactive: AA1029 | AS120 | ATS189 | ATS95 | C2A | CP185 | CP191 | CP192 | CP194 | CP201 | CP211 | CP215 | CP217 | CP237 | CP238 | CP247 | CP250 | CP252 | CP256

C=CCCCCCCCCC(=O)OC
inactive: AA1029 | AS120 | ATS189 | ATS95 | C2A | CP185 | CP191 | CP192 | CP194 | CP201 | CP211 | CP215 | CP217 | CP237 | CP238 | CP247 | CP250 | CP252 | CP256

CO/N=C(\C(=O)N[C@@H]1C(=O)N2C(C(=O)[O-])=C(C[n+]3cccc4c3CCC4)CS[C@H]12)c1csc(N)n1
inactive: AA1029 | AS120 | ATS189 | ATS95 | C2A | CP185 | CP191 | CP192 | CP194 | CP201 | CP211 | CP215 | CP217 | CP237 | CP238 | CP247 | CP250 | CP252 | CP256

COC(=O)CCC[N+](C)(C)C
inactive: AA1029 | AS120 | ATS189 | ATS95 | C2A | CP185 | CP191 | CP192 | CP194 | CP201 | CP211 | CP215 | CP217 | CP237 | CP238 | CP247 | CP250 | CP252 | CP256

c1ccc(-n2cnnn2)cc1
inactive: AA1029 | AS120 | ATS189 | ATS95 | C2A | CP185 | CP191 | CP192 | CP194 | CP201 | CP211 | CP215 | CP217 | CP237 | CP238 | CP247 | CP250 | CP252 | CP256

O=[n+]1ccn([O-])c2ccccc21
inactive: AA1029 | AS120 | ATS189 | ATS95 | C2A | CP185 | CP191 | CP192 | CP194 | CP201 | CP211 | CP215 | CP217 | CP237 | CP238 | CP247 | CP250 | CP252 | CP256

CCC(Cc1c(I)cc(I)c(O)c1I)C(=O)O (stereo unspecified)
inactive: AA1029 | AS120 | ATS189 | ATS95 | C2A | CP185 | CP191 | CP192 | CP194 | CP201 | CP211 | CP215 | CP217 | CP237 | CP238 | CP247 | CP250 | CP252 | CP256

Cc1ncc(C[n+]2csc(CCOP(=O)(O)OP(=O)(O)O)c2C)c(N)n1
inactive: AA1029 | AS120 | ATS189 | ATS95 | C2A | CP185 | CP191 | CP192 | CP194 | CP201 | CP211 | CP215 | CP217 | CP237 | CP238 | CP247 | CP250 | CP252 | CP256

CC1CCC(NC(=O)N(CCCl)N=O)CC1 (stereo unspecified)
inactive: AA1029 | AS120 | ATS189 | ATS95 | C2A | CP185 | CP191 | CP192 | CP194 | CP201 | CP211 | CP215 | CP217 | CP237 | CP238 | CP247 | CP250 | CP252 | CP256

COc1cc2c(cc1OC)[C@@H](Cc1cc(OC)c(OC)c(OC)c1)[N+](C)(CCCOC(=O)CC/C=C/CCC(=O)OCCC[N+]1(C)CCc3cc(OC)c(OC)cc3[C@H]1Cc1cc(OC)c(OC)c(OC)c1)CC2 (stereo partly specified)
inactive: AA1029 | AS120 | ATS189 | ATS95 | C2A | CP185 | CP191 | CP192 | CP194 | CP201 | CP211 | CP215 | CP217 | CP237 | CP238 | CP247 | CP250 | CP252 | CP256

COc1cc(S(C)=O)ccc1-c1nc2ncccc2[nH]1 (stereo unspecified)
inactive: AA1029 | AS120 | ATS189 | ATS95 | C2A | CP185 | CP191 | CP192 | CP194 | CP201 | CP211 | CP215 | CP217 | CP237 | CP238 | CP247 | CP250 | CP252 | CP256

COc1ccc(-c2noc(CC(=O)O)c2-c2ccc(OC)cc2)cc1
inactive: AA1029 | AS120 | ATS189 | ATS95 | C2A | CP185 | CP191 | CP192 | CP194 | CP201 | CP211 | CP215 | CP217 | CP237 | CP238 | CP247 | CP250 | CP252 | CP256

CC(/C=C/C=C(\C)C(=O)O[C@@H]1O[C@H](CO[C@@H]2O[C@H](CO)[C@@H](O)[C@H](O)[C@H]2O)[C@@H](O)[C@H](O)[C@H]1O)=C\C=C\C=C(C)\C=C\C=C(/C)C(=O)O[C@@H]1O[C@H](CO[C@@H]2O[C@H](CO)[C@@H](O)[C@H](O)[C@H]2O)[C@@H](O)[C@H](O)[C@H]1O
inactive: AA1029 | AS120 | ATS189 | ATS95 | C2A | CP185 | CP191 | CP192 | CP194 | CP201 | CP211 | CP215 | CP217 | CP237 | CP238 | CP247 | CP250 | CP252 | CP256
